Most compounds without a hit are left out; they make up all but 1.6% or so of the library.
KCNH2 WT inh = qHTS for Inhibitors of KCHN2 3.1: Wildtype qHTS | U2OS, BacMam KCNH2, thallium flux FluxOr; stronger effect = lower value | activity change, % at 1.84 µM | actives 0.37% (n = 340,000);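 active means maximum activity change below -70%; inconclusive means maximum activity change between -70% and -50%; inactive means maximum activity change above -50%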; further: on the % scale 0 is the no-effect control and ±100 the full control effect
Target sequence (Q12809 whole entry, looked up): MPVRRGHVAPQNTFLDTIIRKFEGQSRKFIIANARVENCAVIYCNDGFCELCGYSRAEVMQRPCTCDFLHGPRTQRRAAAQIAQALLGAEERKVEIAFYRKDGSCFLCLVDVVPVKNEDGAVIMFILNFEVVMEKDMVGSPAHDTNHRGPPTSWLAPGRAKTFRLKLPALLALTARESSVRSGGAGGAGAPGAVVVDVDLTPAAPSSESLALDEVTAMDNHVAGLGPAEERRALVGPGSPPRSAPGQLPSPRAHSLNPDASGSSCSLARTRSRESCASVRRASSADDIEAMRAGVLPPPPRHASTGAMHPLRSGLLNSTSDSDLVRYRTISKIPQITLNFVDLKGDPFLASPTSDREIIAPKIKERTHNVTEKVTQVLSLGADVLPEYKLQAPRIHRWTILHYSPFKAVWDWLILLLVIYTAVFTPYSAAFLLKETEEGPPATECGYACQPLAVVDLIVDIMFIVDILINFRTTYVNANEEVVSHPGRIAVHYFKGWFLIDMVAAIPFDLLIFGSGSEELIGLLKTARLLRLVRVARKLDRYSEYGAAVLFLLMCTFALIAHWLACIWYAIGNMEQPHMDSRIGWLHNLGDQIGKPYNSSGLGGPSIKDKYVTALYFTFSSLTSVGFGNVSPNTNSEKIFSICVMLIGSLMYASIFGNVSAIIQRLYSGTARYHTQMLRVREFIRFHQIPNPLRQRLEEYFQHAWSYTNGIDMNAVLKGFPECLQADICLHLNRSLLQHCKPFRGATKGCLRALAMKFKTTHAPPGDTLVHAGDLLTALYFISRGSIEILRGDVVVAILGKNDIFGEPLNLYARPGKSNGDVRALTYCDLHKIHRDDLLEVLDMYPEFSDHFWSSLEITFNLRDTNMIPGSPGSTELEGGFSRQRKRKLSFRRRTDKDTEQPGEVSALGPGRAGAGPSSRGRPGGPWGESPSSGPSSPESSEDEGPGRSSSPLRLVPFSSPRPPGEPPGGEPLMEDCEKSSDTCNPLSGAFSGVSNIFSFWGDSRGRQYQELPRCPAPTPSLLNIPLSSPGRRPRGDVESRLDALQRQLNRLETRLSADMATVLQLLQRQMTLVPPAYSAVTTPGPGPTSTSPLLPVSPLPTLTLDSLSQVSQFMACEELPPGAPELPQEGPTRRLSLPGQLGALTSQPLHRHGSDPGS
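U2OS cells were transduced with wild-type KCNH2 virus (2.03 x 10^8 / mL) for 4 h at room temperature, then cultured overnight at 37 C. Thallium flux was read with FluxOr dye. Rate constants were normalized to DMSO controls.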
GRP78 ERSR act = qHTS for Inducers of the Endoplasmic Reticulum Stress Response (ERSR) in Human Glioma: qHTS; Potency, µM, for the others: at the highest dose activation, usual class: activators; U87-MG GRP78 promoter luciferase reporter, 16 h; actives 0.02% (n = 420,000); active means well fitted activation curve with a large enough effect; inconclusive means small, poorly fitted or top-dose-only effect; inactive means no such curve, though single readings can be large or run the other way; further: potency means the concentration at half of the fitted maximal effect; series mostly up to about 76 µM; % of control where 0% means no effect; nearly all actives have a fitted effect of over 35% in size
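ERSR induction read as luciferase luminescence (Bright-Glo, 10 min at room temperature) in stably transfected human U87-MG glioma cells exposed to compounds for 16 h, using GRP78 as sensor.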
pAkt inh = HTS Assay for Inhibitors of Akt Phophorylation: Primary Screen | Neuro2A IGF-stimulated pAkt S473 HTRF, 20 min; stronger effect = lower value | AID 651550, 2012 | activity change, % for hits at 50 µM | actives 0.32% (n = 360,000); in the data active means activity change below about -80%; inconclusive means mostly about -51% to -80%; further: on the % scale 0 is the no-effect control and ±100 the full control effect
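Neuro2A cells in DMEM with 0.5% FBS, overnight at 37 deg C, given compound at single 50 µM final, then IGF (6 nM final) for 20 min at 37 deg C. Lysed; phospho-Akt Ser473 by HTRF after 24 h, 665/615 ratio.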
gsp antagonist = qHTS for Antagonists of gsp, the Etiologic Mutation Responsible for Fibrous Dysplasia/McCune-Albright Syndrome: qHTS | actives 0.4% (n = 340,000) | AID 624288, 2012 | Potency, µM (series often up to 76.9 µM), inactives show at the highest dose activity change, negative = inhibition, usual class: inhibitors | gsp-mutant cells, cAMP HTRF, 30 min; calls by dose curve; cell line not stated here;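 further: intracellular cAMP measured with PDE inhibitor Ro 20-1724 present during compound exposure; potency means the concentration at half of the fitted maximal effect; on the % scale 0 is the no-effect control and ±100 the full control effect; nearly all actives have a fitted effect of over 65% in size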
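Cells, 2000/well, grown 16–24 h in DMEM 10% FBS with 0.5 mg/ml G418, then compounds plus […] (300 uM addition stock), 30 min at 37C. cAMP read by HTRF (cAMP-d2 and anti-cAMP antibody-K in lysis buffer) after 30 min RT.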
gsp agonist = qHTS for Agonist of gsp, the Etiologic Mutation Responsible for Fibrous Dysplasia/McCune-Albright Syndrome: qHTS; gsp mutant cells, cAMP HTRF, 30 min; Potency, µM (titrated, usually from 76.9 µM), without a hit: at the top dose activation (cAMP increase), hits mostly activators; actives 0.13% (n = 340,000); active means well fitted activation curve with a large enough effect; inconclusive means small, poorly fitted or top-dose-only effect, or another doubt; inactive means no such curve, though single readings can be large or run the other way; cell line not stated here;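 further: phosphodiesterase inhibitor Ro 20-1724 added with compounds to block cAMP breakdown; potency means the concentration at half of the fitted maximal effect; nearly all actives have a fitted effect of over 60% in size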
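Cells stably selected in G418 were plated at 2000/well, grown 16-24 hr, then given compounds in DMSO with the PDE inhibitor […] (300 uM solution added) for 30 min at 37C; cAMP was read by HTRF.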
KCNH2 3.1 inh = qHTS for Inhibitors of KCHN2 3.1: Mutant qHTS; activity change, % (tested at about 1.8 µM); AID 720553, 2013; Potassium voltage-gated channel subfamily H member 2, brain isoform KCNH2 3.1 (human); U2OS KCNH2 3.1, thallium flux FluxOr; stronger effect = lower value; actives 0.95% (n = 340,000);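 active means maximum activity change below -70%; inconclusive means maximum activity change from -70% to -50%; inactive means maximum activity change above -50%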;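 further: thallium influx rate constant from kinetic fluorescence after stimulation buffer; on the % scale 0 is the no-effect control and ±100 the full control effect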
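FluxOr-based Tl+ influx in U2OS cells transduced with KCNH2 3.1 virus; rate constants normalized to DMSO controls.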
* hit, by the source's call; i = inactive; u = inconclusive; x = no result given; [ ] = dose if it differs, or a comment.

SMILES | KCNH2 WT inh | GRP78 ERSR act | pAkt inh | gsp antagonist | gsp agonist | KCNH2 3.1 inh
COc1ccc2ccccc2c1CN1CCOc2ccc(CN3CCN(CCO)CC3)cc2C1 | x | -4% | x | x | x | x
COc1ccc2cc(CCNC(=O)c3cc4ccccc4o3)c(=O)[nH]c2c1 | -80* | -4% | i | u | 24% | -4
CCOC(=O)NNc1ccc(N(CC)CC(C)O)nn1 (stereo not given) | x | -3% | x | x | x | x
COc1ccc(OC)c(-c2c3c([nH]c(=S)c2C#N)CCCC3)c1 | -29 | -4% | i | -12% | -9%[15.4 µM] | -17
Cc1ccc(C=C2C(=O)c3ccccc3C2=O)o1 | -2 | -1% | i | 12% | 6% | -83*
COc1ccc(C(=O)Nc2ccc(-c3ccc(C)o3)cc2)cc1S(=O)(=O)N1CCOCC1 | 16 | 2% | i | -22% | 1% | -71*
OC(COc1ccccc1F)CN1CCC(Cc2ccccc2)CC1 (stereo not given) | -21 | -3% | i | 8% | -23% | u
O=C1CC(N2CCN(c3ccc(Cl)c(Cl)c3)CC2)C(=O)N1 (stereo not given) | -32 | -2% | -120%* | -4% | -22% | 9
CC[C@]12CCCN3CCc4c(n(c5ccccc45)C(=O)C1)[C@@H]32 | 47 | -3% | i | -15% | x | u
Cc1c(OCC(=O)NCc2ccccn2)ccc2c(-c3ccccc3)cc(=O)oc12 | 1 | -3% | i | -2% | x | -1
COc1ccc(OC)c(/C=C2\S/C(=N/NC(=O)c3ccc4ccccc4c3)NC2=O)c1 | 6 | -4% | i | 4% | 24%[15.4 µM] | -9
Cc1cccc(N(Cc2ccccc2)C(=O)c2ccc(F)c(S(=O)(=O)N3CCOCC3)c2)c1 | 21 | -2% | i | -33% | -2% | -12
O=C(Cc1ccc[nH]c1=O)c1ccc(F)cc1 | x | -2% | x | x | x | x
CCN(CC)C(=O)CSc1nc2c(sc(=S)n2CC)c(=O)n1-c1ccccc1 | -2 | 2% | i | u | 5% | -10
COC(=O)c1cccc(-c2cc(Cl)c3c(c2)CC(CNC(=O)c2cccnc2)O3)c1 (stereo not given) | x | 2% | x | x | x | x
COc1cc(-c2oc3cc(O)cc(O)c3c(=O)c2O[C@@H]2O[C@H](CO)[C@@H](O)[C@H](O)[C@H]2O)cc(OC)c1O | x | -3% | x | x | x | x
O=C(NCc1ccccc1)c1cccc(COc2ccc3c(c2)CCC3)c1 | -1 | -13% | i | -27% | -18% | -16
O=C(Cn1cnc2c(nnn2-c2ccc(F)cc2)c1=O)NCC1CCCO1 (stereo not given) | -5 | 1% | i | 8% | 10µM* | -15
Cc1ccc(CSC2=Nc3ccccc3C3=NC(=O)CN23)cc1 | x | 2% | i | 10% | u | 11
CC1=CC(C)(C)N(C(=O)CCl)c2ccccc21 | -11 | -2% | i | -4% | -77% | 7
Fc1ccc(-n2cc(CNCCc3ccccn3)c(-c3ccccc3Cl)n2)cc1 | -47 | -1% | i | 8% | 3%[15.4 µM] | -115*
Cc1ccc(S(=O)(=O)Nc2cccc(C(=O)NCC3(N4CCCCC4)CCCCC3)c2)cc1F | 4 | -1% | i | 3% | -7%[15.4 µM] | -78*
CCCS(=O)(=O)N1CCCC(C(=O)NC(C)c2ccc3c(c2)OCCO3)C1 (stereo not given) | 0 | -4% | -114%* | 4% | -40% | 1
Cc1c(C(=O)NCc2cccs2)oc2ccccc12 | -2 | 4% | i | 0% | 2% | -79*
COc1ccc2nc(N3CCN(C(=O)c4ccco4)CC3)sc2c1 | x | 3% | x | x | x | x
